HCMV antiviral – human cytomegalovirus inhibition. HFF cells, HCMV-luciferase reporter, 72 h; stronger effect = lower value. activity change, negative = inhibition, % at 57.5 µM. 410,000 tested, 4.5% active; in the data active means activity change below about -60%; inconclusive means no clear call, values can overlap the other calls; inactive means above about -39%
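Steps: HFFs plated, 16 h 37C; compounds added; HCMV-luciferase added to MOI 1 PFU/cell; 72 h 37C; OneGlo reagent, 5 min room temperature; luminescence read, normalized to controls.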
HCV inh – HCV inhibition. AID 651820. 340,000 tested, 3.4% active. Potency, µM (doses to about 41.8 µM), without a hit: at the top dose activity change, negative = inhibition, usual class: inhibitors. Huh7.5.1 HCVcc-Cre infection, luciferase reporter, 44 h; further: potency means the concentration at half of the fitted maximal effect
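Infectious HCV cell culture screen: compound-treated cells (1,000/well, pre-plated 4 h) are infected with HCVcc-Cre at roughly 0.5 moi and grown 44 h. Infection is quantified by luciferase signal after 15 min substrate incubation at room temperature.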
LASV entry inh – blocks Lassa virus binding to or entry into cells; Potency, µM (highest dose often 37.9 µM), for inactives: at the highest dose activity change, negative = inhibition, actives largely listed as inhibitors; Lassa virus pseudotype entry inhibition, cell reporter; 300,000 tested, 1.2% active; calls by dose curve; tested in HEK293 cells; further: potency means the concentration at half of the fitted maximal effect; nearly all actives have a fitted effect of over 50% in size
MARV entry inh – inhibitors of Marburg virus binding or cell entry; Marburg virus pseudotyped entry inhibition, cell reporter; Potency, µM (series often up to 37.8 µM), for inactives: top-dose activity change, negative = inhibition, usual class: inhibitors; 300,000 tested, 1.8% active; AID 540276; calls by dose curve; tested in HEK293 cells; further: potency means the concentration at half of the fitted maximal effect
Giardia FBPA inh – Giardia lamblia aldolase inhibition; 290,000 tested, 0.71% active; purified Giardia FBPA; A8B2U2; AID 2451; Potency, µM (doses to about 59.6 µM), for the others: at the highest dose activity, negative = inhibition, usual class: inhibitors; further: potency means the concentration at half of the fitted maximal effect; nearly all actives have a fitted effect of over 55% in size
Target sequence (A8B2U2 whole entry, looked up): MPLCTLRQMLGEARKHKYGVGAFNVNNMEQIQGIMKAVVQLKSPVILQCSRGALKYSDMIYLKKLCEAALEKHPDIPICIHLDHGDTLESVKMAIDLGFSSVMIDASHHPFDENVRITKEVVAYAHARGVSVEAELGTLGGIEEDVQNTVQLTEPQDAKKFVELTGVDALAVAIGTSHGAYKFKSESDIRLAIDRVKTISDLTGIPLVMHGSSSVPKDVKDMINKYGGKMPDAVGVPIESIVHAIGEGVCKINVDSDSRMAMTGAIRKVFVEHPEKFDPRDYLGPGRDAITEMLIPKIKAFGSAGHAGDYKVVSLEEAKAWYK
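40 nM FBPA preincubated 10 min at RT with compound (up to 57.5 uM final), then substrate plus GAPDH/TPI/NAD/arsenate coupling and diaphorase/resazurin added. Fluorescence read after 20 min at RT, 525/598 nm.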
FMDV inh – blocks foot and mouth disease virus. FMDV antiviral cell-based qHTS. Potency, µM (doses to about 57.9 µM), for the others: at the top dose activity change, negative = inhibition, hits mostly inhibitors. 410,000 tested, 1.2% active. AID 1159524; calls by dose curve; tested in HEK293T cells; further: read-out not given here; potency means the concentration at half of the fitted maximal effect; nearly all actives have a fitted effect of over 45% in size
Numbers without * were called inactive; u = inconclusive; x = no result shown; [ ] = remark or other dose. Hits are enriched below; roughly 8.3% of the tested compounds scored in any of these assays. Unless noted, the call rests on the fitted dose curve; in most records, active means well fitted curve in the direction sought with a large enough effect; inconclusive means small, poorly fitted or top-dose-only effect, or another doubt; inactive means no such curve, though single readings can be large; an effect the other way counts as inactive or inconclusive. On the % scale 0 is the no-effect control and ±100 the full control effect.

SMILES	HCMV antiviral	HCV inh	LASV entry inh	MARV entry inh	Giardia FBPA inh	FMDV inh
Clc1ccc2[nH]c3c(N4CCC5(CC4)OCCO5)ncnc3c2c1	x	12.6µM*	10µM*	10µM*	2.6%	u
Cc1cccc(-n2nnnc2S(C)(=O)=O)c1	-108.3*	x	u	x	x	25.1µM*
COc1ccc(-c2nc3cnc(N4CCNCC4)nc3n(Cc3cccs3)c2=O)cc1	x	x	x	x	-2.7%	2.4%
CCc1ccccc1N1C(=O)/C(=C/c2ccc(N3CCN(C)CC3)o2)C(=O)NC1=S	u	10.8%	0.8%	13.8%	-7.0%	-18.3%
COc1cc(C(=O)Nc2ccc(S(=O)(=O)N(C)c3ccccc3)cc2)cc(OC)c1OC	-21.2	u	u	u	-1.9%	-3.2%
C=CCN=C1NN=C(c2ccc3c(c2)OCCO3)CS1	-32.7	-18.2%	0.461µM*	0.92µM*	-23.5%	8.91µM*
COc1ccc(CC(=O)Nc2ccc3nc(Nc4cccc(Cl)c4)cc(C)c3c2)cc1	-102.2*	x	u	x	x	-19.1%
O=C(CSc1nc2ccc(Cl)cc2[nH]1)NC1CCCc2ccccc21 (centres undefined)	-73.6*	u	-25.0%[46.1 µM]	u	u	28.2µM*
CCC[C@@H]1O[C@@H]2C[C@@H]3[C@H]4CCC5=CC(=O)C=C[C@@]5(C)[C@H]4[C@H](O)C[C@@]3(C)[C@@]2(C(=O)CO)O1	x	x	x	x	0.6%[21.7 µM]	x
COc1ccccc1/C=C/C=N/n1c(-c2ccc(C)cc2)n[nH]c1=S	29.3	-14.8%	3.66µM*	u	19.4%	10.4%
CC(C)Cn1c(N)c(C(=O)COC(=O)c2ccc3c(c2)OCCO3)c(=O)n(C)c1=O	u	7.08µM*	u	u	-8.3%	u
c1ccc(N2CCN(Cc3ccnc4ccccc34)CC2)cc1	-83.0*	28.2µM*	-24.5%	u	u	-4.1%
CC(=O)c1ccc(Oc2cc(C)nc(N3CCOCC3)n2)cc1	22.7	u	1.2%	0.7%	-14.9%	11.0%
CC(=O)OCON[N+]([O-])=NC1CCCCC1	x	x	x	x	2.4%	x
CCCNC(=O)OC[C@H]1O[C@H](CCON=C(C)CCC(=O)OC[C@H]2O[C@H](C#Cc3ccccc3)C=C[C@H]2Oc2ccc(C)cc2)C=C[C@H]1Oc1ccc(OC)cc1	x	x	x	-28.6%[14.2 µM]	x	x
Cc1[nH]c2ccc(Br)cc2c(=S)c1C/C=C/Cl	5.9	-14.3%	x	x	-2.7%	-6.7%
O=[N+]([O-])c1cccc(-c2csc(Nc3ccccc3)n2)c1	22.7	1.58µM*	u	u	-6.4%	-9.8%
O=C(COC(=O)Cc1ccccc1)Nc1ncc(Cl)cc1Cl	u	1.2%	5.9%	0.3%[46.1 µM]	1.4%	-17.8%
O=C1NC(Cc2ccc(O)cc2)c2nc3ccc(Cl)cc3c(=O)n2-c2cc3ccccc3cc21 (centres undefined)	-105.5*	x	x	x	x	u
CCNC(=S)N1CCN(c2nc(-c3ccc(F)cc3)cs2)CC1	-60.9*	u	x	x	6.2%	u
CN1C2CCC1/C(=C/c1ccccn1)C(=O)/C2=C\c1ccccn1	-101.4*	3.55µM*	2.31µM*	1.26µM*	-9.7%	3.98µM*
COc1cc(CN2CCC(C(=O)NC(c3ccc(F)cc3)c3ncccc3C)CC2)cc(OC)c1 (centres undefined)	4.2	x	x	x	x	-24.6%
O=C(NCc1ccccc1)/C(=C/c1ccc(OC(F)F)cc1)c1ccccc1	u	22.4µM*	-9.1%	0.1%	6.3%	-6.7%
COc1ccc(S(=O)(=O)/N=C2/C=CC(=O)C(C)=C2C)cc1	x	12.6µM*	-9.0%	u	u	-9.7%
O=C(CSCC(=O)N1CCN(c2ccccc2)CC1)Nc1nc(-c2ccc(Cl)s2)cs1	-13.1	6.31µM*	x	0.3%	-10.4%	-7.8%
SMILES	HCMV antiviral	HCV inh	LASV entry inh	MARV entry inh	Giardia FBPA inh	FMDV inh
Cc1nc2ccc(NS(=O)(=O)c3ccc(C)c(C)c3)cc2s1	-88.4*	u	-12.5%	u	-16.2%	-0.8%
CCC(C)(C)NC(=O)Cn1c(=O)ccc2cc(S(=O)(=O)N3CCC(C)CC3)ccc21	-12.2	x	16.4%[46.1 µM]	x	x	u
O=C(CCNC(=O)c1ccccc1Cl)Nc1nc(-c2ccc3ccccc3c2)cs1	u	u	0.4%	u	-14.4%	u
O=C(CSc1ncnc2c1nnn2Cc1ccc(F)cc1)NCC1CCCO1 (centres undefined)	26.0	u	x	x	4.3%	35.5µM*
CCOC(=O)c1[nH]c2ccc(F)cc2c1NC(=O)CN1CCc2cc(OC)c(OC)cc2C1	x	x	x	x	-3.1%	x
COc1ccc(-c2csc(Nc3cc(C)ccn3)n2)cc1C	u	12.6µM*	x	x	-3.0%	-0.6%
Cc1ccc(S(=O)(=O)N(C)Cc2cc3cc(C)ccc3[nH]c2=O)cc1	-12.9	6.1%	x	x	x	10.8%
Cc1csc(CNc2ncnc3ccc(-c4ccc5c(c4)OCCO5)cc23)c1	8.2	x	x	x	x	-21.2%
COc1cccc([C@H]2Oc3ccc(OC)cc3/C(=N\OC[C@@H](C)[C@H](OCc3ccccc3)C(C)C)[C@@H]2O)c1	x	x	x	10.0%[14.2 µM]	x	x
Cn1ncc(Cl)c1C(=O)NCc1ccc(Cl)cc1	-71.9*	u	-14.7%	-14.5%	9.1%	u
O=C1NC2(CCCCC2)C(=O)N1Cc1cccc(C(F)(F)F)c1	-102.6*	0.4%	-7.7%	0.8%	-1.2%	-7.3%
CCOC(=O)C(C)(C)Sc1ncnc2nc[nH]c12	-13.8	0.1%	20.9%[14.3 µM]	18.2%	u	10.9%
